# In PubChem BioAssay (NCATS):
# Values joined by “and” are separate entries in the source; they are usually repeats but may differ in a detail not shown here. Equal values may be shown once. Results filed as inconclusive are left out. A call without a number means that no potency is given here. Where a structure was tested more than once in an assay, its records may differ in their call. Values without a mark were called inactive. Active and inactive are the calls of the source. The call rests on the fitted dose curve; in most records, active means well fitted inhibition curve with a large enough effect; inconclusive means small, poorly fitted or top-dose-only effect; inactive means flat fitted curve, though single readings scatter.
# Key:
# [1] = system: CRL-7250; assay: Cytotoxic Profiling of Annotated Libraries Using Quantitative High-Throughput Screening (AID 1296008); conditions: Five cell lines viability, CellTiter-Glo ATP luminescence, 48-72 h; max response: active compounds read low
# Method in brief: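 Cytotoxicity was measured as CellTiter-Glo ATP luminescence, read after 10 min at room temperature. Compound treatment of the cells lasted 48 or 72 hr at 37 degrees Celsius in a qHTS format.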
# [2] = system: PC26; assay: qHTS profiling for inhibitors of Plasmodium falciparum proliferation (AID 504749); conditions: P. falciparum in erythrocytes, SYBR Green DNA, 72 h; series mostly up to 28.7 µM
# Method in brief: (§1)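 In a 72 h erythrocytic culture (37 C, humidified, 5% CO2) at 2.5% hematocrit and 0.3% starting parasitemia, compounds were tested; SYBR Green I in detergent lysis buffer stained parasite DNA overnight.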
# [3] = system: PC49; assay: as above; conditions: P. falciparum in erythrocytes, SYBR Green DNA, 72 h; series mostly up to 28.7 µM
# Method in brief: as §1
# [4] = system: TAB113; assay: as above; conditions: P. falciparum in erythrocytes, SYBR Green DNA, 72 h; series mostly up to 28.7 µM
# Method in brief: as §1
# [5] = system: W2; assay: as above; conditions: P. falciparum in erythrocytes, SYBR Green DNA, 72 h; series mostly up to 28.7 µM
# Method in brief: as §1
# [6] = system: PAD; assay: as above; conditions: P. falciparum in erythrocytes, SYBR Green DNA, 72 h; series mostly up to 28.7 µM
# Method in brief: as §1
# [7] = system: PC15; assay: as above; conditions: P. falciparum in erythrocytes, SYBR Green DNA, 72 h; series mostly up to 28.7 µM
# Method in brief: as §1
# [8] = system: SC27B; assay: as above; conditions: P. falciparum in erythrocytes, SYBR Green DNA, 72 h; series mostly up to 28.7 µM
# Method in brief: as §1
# [9] = system: TAB109; assay: as above; conditions: P. falciparum in erythrocytes, SYBR Green DNA, 72 h; series mostly up to 28.7 µM
# Method in brief: as §1
# [10] = system: TAB165; assay: as above; conditions: P. falciparum in erythrocytes, SYBR Green DNA, 72 h; series mostly up to 28.7 µM
# Method in brief: as §1
# Further: nearly all actives have a fitted effect of over 60% in size.
# Potency means the concentration at half of the fitted maximal effect.
compound,measurement,setting,value
O=C(c1cncc(Br)c1)N1CCC(N2CCCC2)CC1,max response,[1],-7.35%
same,outcome,[1],inactive
Nc1nc(NCCNc2ncc(-n3ccnc3)c(-c3ccc(Cl)cc3Cl)n2)ccc1[N+](=O)[O-],Potency,[1],5800 nM (active)
same,max response,[1],-3.28%
CN(C1CCc2c(c3ccccc3n2CC(=O)O)C1)S(=O)(=O)c1ccc(F)cc1 (stereo unspecified),max response,[1],3.48% and -10.1%
same,outcome,[1],inactive
CC(C)CC(=O)Nc1n[nH]c2c1CN(C(=O)C1CCN(C)CC1)C2(C)C,Potency,[1],1480 nM (active)
same,max response,[1],-90.6%
O=C(O)CCCc1c[nH]c2ccccc12,max response,[1],-4.82%
same,outcome,[1],inactive
CNC(=O)c1ccc(-c2cnc3ncc(Cc4ccc5ncccc5c4)n3n2)cc1F,max response,[1],-2.64%
same,outcome,[1],inactive
CC(C)(C)NC(=O)[C@H]1CN(Cc2cccnc2)CCN1C[C@@H](O)C[C@@H](Cc1ccccc1)C(=O)N[C@H]1c2ccccc2C[C@H]1O,Potency,[2],8490 nM (active)
same,Potency,[3],inactive
same,Potency,[4],11200 nM (active)
same,Potency,[5],6010 nM (active)
CNC(=O)c1ccc(N2C(=S)N(c3cnc(C#N)c(C(F)(F)F)c3)C(=O)C23CCC3)cc1F,max response,[1],-2.94%
same,outcome,[1],inactive
CC1(C)O[C@@H]2C[C@@H]3[C@H]4C[C@@H](F)C5=CC(=O)C=C[C@]5(C)[C@@]4(F)[C@@H](O)C[C@]3(C)[C@]2(C(=O)CO)O1,Potency,[6],inactive
same,Potency,[7],inactive
same,Potency,[3],inactive
same,Potency,[8],inactive
same,Potency,[9],inactive
same,Potency,[4],inactive
same,Potency,[10],inactive
same,Potency,[5],inactive
same,max response,[1],-20%
CN1c2cc(O)c(N=NC(N)=O)cc2CC1S(=O)(=O)O (stereo unspecified),Potency,[6],inactive
same,Potency,[7],inactive
same,Potency,[2],inactive
same,Potency,[3],inactive
same,Potency,[8],inactive
same,Potency,[9],inactive
same,Potency,[4],inactive
same,Potency,[10],inactive
same,Potency,[5],inactive
same,outcome,[1],inactive
O=C(CCCCCCC(=O)Nc1ccc([C@H]2O[C@@H](CSc3nc(-c4ccccc4)c(-c4ccccc4)o3)C[C@@H](c3ccc(CO)cc3)O2)cc1)NO,Potency,[1],18700 nM (active)
same,max response,[1],-17.1%
CC1(O)CC(c2nc(-c3ccc4ccc(-c5ccccc5)nc4c3)c3c(N)nccn23)C1 (stereo unspecified),Potency,[1],11800 nM (active)
same,max response,[1],-9.35%
CCC1=C[C@@H]2CN(C1)Cc1c([nH]c3ccccc13)[C@@](C(=O)OC)(c1cc3c(cc1OC)N(C)[C@@H]1[C@@](O)(C(=O)OC)[C@H](OC(C)=O)[C@]4(CC)C=CCN5CC[C@]31[C@@H]54)C2,Potency,[6],2240 nM (active)
same,Potency,[7],7080 nM (active)
same,Potency,[2],3380 nM (active)
same,Potency,[8],2240 nM (active)
same,Potency,[9],2240 nM (active)
same,Potency,[4],1580 nM (active)
same,Potency,[10],2510 nM (active)
same,Potency,[5],190 nM (active)
same,Potency,[1],46.9 nM (active)
Cc1c(C)n(Cc2ccc(-c3ccccc3C(=O)O)cc2)c2ccc(C(=O)N[C@@H](C)c3ccc([N+](=O)[O-])cc3)cc12,max response,[1],0.704%
same,outcome,[1],inactive
CC=CC1=C(C(=O)O)N2C(=O)[C@H](NC(=O)[C@H](N)c3ccc(O)cc3)[C@@H]2SC1,Potency,[6],inactive
same,Potency,[7],inactive
same,Potency,[2],inactive
same,Potency,[3],inactive
same,Potency,[8],inactive
same,Potency,[9],inactive
same,Potency,[4],inactive
same,Potency,[10],inactive
same,Potency,[5],inactive
same,max response,[1],1.71%
O=c1[nH]c(=O)n(C2CCCO2)cc1F (stereo unspecified),Potency,[6],inactive
same,Potency,[7],inactive
same,Potency,[2],inactive
same,Potency,[3],inactive
same,Potency,[8],inactive
same,Potency,[9],inactive
same,Potency,[4],inactive
same,Potency,[10],inactive
same,Potency,[5],inactive
same,outcome,[1],inactive
COC(=O)C1=C(C)NC(C)=C(C(=O)OCCN2CCN(C(c3ccccc3)c3ccccc3)CC2)C1c1cccc([N+](=O)[O-])c1 (stereo unspecified),Potency,[6],3160 nM (active)
same,Potency,[7],10000 nM (active)
same,Potency,[2],1900 nM (active)
same,Potency,[3],5010 nM (active)
same,Potency,[8],2240 nM (active)
same,Potency,[9],3550 nM (active)
same,Potency,[4],2000 nM (active)
same,Potency,[10],2240 nM (active)
same,Potency,[5],1350 nM (active)
